# PubChem BioAssay (EPA / NIEHS)
# Several values for one entry are separate records, joined by “and”; a condition that tells them apart may be missing. Equal entries are not always repeated. Records with an inconclusive call do not appear. Activity calls are given as the source filed them. The calls were made as follows, unless noted: active = hit-call score of the fitted dose curve at least 0.9, where 1 is the maximum; inconclusive = response in the unintended direction; inactive = score below 0.9.
# What was measured:
# [1] = system: DIO1 (gene 1733); assay: CCTE_GLTED_hDIO1: CCTE's human Deiodinase 1 (DIO1) Inhibition Assay, Great Lakes Toxicology and Ecology Division (GLTED) Lab (AID 2283987);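 also: isolated human DIO1 enzyme in a cell-free setup rather than cells; enzyme activity read as free iodide liberated from substrate via Sandell-Kolthoff colorimetry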
# Procedure, shortened: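 Cell-free hDIO1 assay, triplicate plates. Absorbance of the Sandell-Kolthoff reaction reports enzyme-liberated iodide; iodinated chemicals or nitrite, iron and thiocyanate may interfere.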
# [2] = CCTE_Simmons_MITO_basal_resp_rate: CCTE's HepG2 Seahorse XF Respirometric Screening Assay at Basal Respiratory State, Simmons Lab (AID 2284001; active = hit-call score of the fitted dose curve at least 0.9, where 1 is the maximum; inactive = score below 0.9); conditions: actives raise or lower the signal
# Procedure, shortened: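 HepG2 oxygen consumption on Seahorse XF96 after compound injection, 7 concentrations 125 nM–100 uM final, reads every 6 min over 72 min. Triplicate biological replicates; bidirectional fit vs DMSO; fenpyroximate and 2,4-dinitrophenol controls.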
# [3] = biological target: Nucleoli Translocation, AR (gene 367) (UniProt P10275); assay: UPITT_HCI_U2OS_AR_TIF2_Nucleoli_Agonist: University of Pittsburgh U2OS Androgen Receptor-Transcriptional Intermediary Factor 2 (AR-TIF2) Agonism High Content Imaging Assay for Nucleoli Translocation (AID 2283998)
# Chain of Nucleoli Translocation, AR (gene 367) (P10275 whole entry, looked up): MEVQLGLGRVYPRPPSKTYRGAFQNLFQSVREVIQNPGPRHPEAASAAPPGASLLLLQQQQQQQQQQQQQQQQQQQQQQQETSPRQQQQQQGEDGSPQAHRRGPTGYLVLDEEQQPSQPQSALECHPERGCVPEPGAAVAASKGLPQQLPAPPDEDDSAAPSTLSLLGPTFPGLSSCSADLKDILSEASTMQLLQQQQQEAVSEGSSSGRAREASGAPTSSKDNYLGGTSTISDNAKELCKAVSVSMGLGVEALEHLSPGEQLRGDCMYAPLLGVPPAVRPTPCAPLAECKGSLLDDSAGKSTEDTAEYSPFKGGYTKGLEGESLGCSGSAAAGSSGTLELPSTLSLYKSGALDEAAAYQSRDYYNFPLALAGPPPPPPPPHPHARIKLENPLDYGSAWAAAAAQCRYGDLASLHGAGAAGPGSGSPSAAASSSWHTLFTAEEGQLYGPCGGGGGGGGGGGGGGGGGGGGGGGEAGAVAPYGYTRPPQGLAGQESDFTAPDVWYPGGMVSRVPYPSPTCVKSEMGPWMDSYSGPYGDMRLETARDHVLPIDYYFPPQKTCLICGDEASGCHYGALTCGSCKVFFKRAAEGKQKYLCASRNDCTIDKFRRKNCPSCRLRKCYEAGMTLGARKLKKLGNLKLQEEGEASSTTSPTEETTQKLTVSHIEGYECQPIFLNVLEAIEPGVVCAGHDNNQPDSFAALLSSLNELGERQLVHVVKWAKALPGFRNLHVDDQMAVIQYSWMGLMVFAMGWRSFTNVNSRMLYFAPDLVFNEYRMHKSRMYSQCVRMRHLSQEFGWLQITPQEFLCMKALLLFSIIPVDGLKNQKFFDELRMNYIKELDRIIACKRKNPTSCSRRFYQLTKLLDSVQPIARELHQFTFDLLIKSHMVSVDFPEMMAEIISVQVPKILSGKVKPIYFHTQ
# Procedure, shortened: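 Red-tagged human androgen receptor co-expressed with GFP-tagged TIF2 serves as the binding reporter. Primary testing used 20 uM final (0.2% DMSO); follow-up dose response covered 0.195 to 50 uM final (0.5% DMSO).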
# [4] = biological target: Ratio of Nucleoli Translocation and Cytoplasm, AR (gene 367) (UniProt P10275); assay: UPITT_HCI_U2OS_AR_TIF2_Nucleoli_Cytoplasm_Ratio_Antagonist: University of Pittsburgh U2OS Androgen Receptor-Transcriptional Intermediary Factor 2 (AR-TIF2) Antagonism High Content Imaging Assay for Ratio of Nucleoli Translocation and Cytoplasm (AID 2283999);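 also: antagonists lower the DHT-driven ratio of nucleolar to cytoplasmic red signal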
# Chain of Ratio of Nucleoli Translocation and Cytoplasm, AR (gene 367) (P10275 whole entry, looked up): as above
# Procedure, shortened: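 U2OS cells expressing RFP-tagged human AR and GFP-tagged TIF2; compounds tested at 20 uM final (0.2% DMSO) in primary screen, 0.195–50 uM (0.5% DMSO) for concentration response. Readout: nucleolar-to-cytoplasmic red fluorescence ratio by high-content imaging, fitted relative to DHT.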
# [5] = biological target: Ratio of Nucleoli Translocation and Cytoplasm, AR (gene 367) (UniProt P10275); assay: UPITT_HCI_U2OS_AR_TIF2_Nucleoli_Cytoplasm_Ratio_Agonist: University of Pittsburgh U2OS Androgen Receptor-Transcriptional Intermediary Factor 2 (AR-TIF2) Agonism High Content Imaging Assay for Ratio of Nucleoli Translocation and Cytoplasm (AID 2284000);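 also: hits raise the red nucleolar to cytoplasm ratio above vehicle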
# Procedure, shortened: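 U2OS cells expressing RFP-tagged human AR and GFP-tagged TIF2; high-content imaging ratio of nucleolar to cytoplasmic red fluorescence, fitted as gain of signal vs DMSO. Single point at 20 uM final (0.2% DMSO); concentration-response 0.195-50 uM final (0.5% DMSO).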
# [6] = biological target: Retinoic acid receptor RXR-alpha (Homo sapiens) (UniProt P19793); assay: TOX21_TR_RXR_BLA_Antagonist_Followup_ratio: Tox21 Thyroid Hormone Receptor beta Retinoid X Receptor alpha (RXRa) Antagonism Beta-lactamase (BLA) Follow-Up Assay, Ratio (AID 2283972)
# Chain of Retinoic acid receptor RXR-alpha (Homo sapiens) (P19793 whole entry, looked up, the tested form may be a part): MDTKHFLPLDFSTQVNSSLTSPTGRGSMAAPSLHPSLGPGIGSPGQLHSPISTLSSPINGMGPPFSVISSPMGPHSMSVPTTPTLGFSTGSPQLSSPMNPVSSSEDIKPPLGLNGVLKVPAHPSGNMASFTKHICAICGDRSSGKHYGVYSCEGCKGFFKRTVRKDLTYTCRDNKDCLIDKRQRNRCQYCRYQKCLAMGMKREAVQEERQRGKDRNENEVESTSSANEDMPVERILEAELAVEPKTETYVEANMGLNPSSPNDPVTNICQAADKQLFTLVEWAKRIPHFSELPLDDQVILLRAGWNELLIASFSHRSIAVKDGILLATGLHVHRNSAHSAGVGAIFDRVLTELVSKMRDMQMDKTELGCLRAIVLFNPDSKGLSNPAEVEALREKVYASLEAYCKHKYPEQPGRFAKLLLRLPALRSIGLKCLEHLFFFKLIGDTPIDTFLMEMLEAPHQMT
# Procedure, shortened: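 Antagonist mode used GAL4 UAS-driven beta-lactamase in HEK293T cells expressing RXRa, treated for 16 h with compound concentration series. Activity was taken from the blue/green (460:530 nm) ratio of cleaved to uncleaved substrate.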
# [7] = CCTE_Harrill_HTTr_Viability_DMEM_6hr: (Pilot) CCTE's 6-hour Cell Viability Assessment for the High-Throughput Transcriptomics (HTTr) Platform, in MCF-7 cells cultured in DMEM + 10% fetal bovine serum, Harrill Lab (AID 2283973; active = hit-call score of the fitted dose curve at least 0.9, where 1 is the maximum; inactive = score below 0.9)
# Procedure, shortened: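 MCF-7 cells in DMEM + 10% FBS, eight-point dilution series, 6 h exposure. Membrane integrity by propidium iodide exclusion with high-content imaging; bidirectional fit versus DMSO.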
# [8] = CCTE_Harrill_HTTr_Viability_DMEM_12hr: (Pilot) CCTE's 12-hour Cell Viability Assessment for the High-Throughput Transcriptomics (HTTr) Platform, in MCF-7 cells cultured in DMEM + 10% fetal bovine serum, Harrill Lab (AID 2283974; active = hit-call score of the fitted dose curve at least 0.9, where 1 is the maximum; inactive = score below 0.9)
# Procedure, shortened: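 MCF-7 cells in DMEM + 10% FBS exposed 12 h to an eight-point dilution series; membrane integrity scored by propidium iodide exclusion with high-content imaging, bidirectional fitting versus DMSO.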
# [9] = CCTE_Harrill_HTTr_Viability_DMEM_24hr: (Pilot) CCTE's 24-hour Cell Viability Assessment for the High-Throughput Transcriptomics (HTTr) Platform, in MCF-7 cells cultured in DMEM + 10% fetal bovine serum, Harrill Lab (AID 2283975; active = hit-call score of the fitted dose curve at least 0.9, where 1 is the maximum; inactive = score below 0.9)
# Procedure, shortened: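 MCF-7 cells in DMEM with 10% FBS exposed for 24 hours to an eight-point dilution series. Membrane integrity by propidium iodide exclusion with high content imaging; bidirectional fit against DMSO.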
# [10] = CCTE_Harrill_HTTr_Viability_PRF_DMEM_6hr: (Pilot) CCTE's 6-hour Cell Viability Assessment for the High-Throughput Transcriptomics (HTTr) Platform, in MCF-7 cells cultured phenol red-free DMEM + 10% charcoal-stripped fetal bovine serum, Harrill Lab (AID 2283976; active = hit-call score of the fitted dose curve at least 0.9, where 1 is the maximum; inactive = score below 0.9)
# Procedure, shortened: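 MCF-7 cells in phenol red-free DMEM with 10% charcoal-stripped FBS exposed 6 hours to an eight-point dilution series. Propidium iodide exclusion imaged; curves fitted bidirectionally against DMSO.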
# [11] = CCTE_Harrill_HTTr_Viability_PRF_DMEM_12hr: (Pilot) CCTE's 12-hour Cell Viability Assessment for the High-Throughput Transcriptomics (HTTr) Platform, in MCF-7 cells cultured in phenol red-free DMEM + 10% charcoal-stripped fetal bovine serum, Harrill Lab (AID 2283977; active = hit-call score of the fitted dose curve at least 0.9, where 1 is the maximum; inactive = score below 0.9)
# Procedure, shortened: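 MCF-7 cells in phenol red-free DMEM with 10% charcoal-stripped FBS exposed 12 hours to an eight-point dilution series. Viability assessed by high-content imaging of propidium iodide exclusion; bidirectional fit versus DMSO.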
# [12] = TOX21_TR_RXR_BLA_Antagonist_Followup_viability: Viability Assessment in the Tox21 Thyroid Hormone Receptor beta Retinoid X Receptor alpha (RXRa) Antagonism Beta-lactamase (BLA) Follow-Up Assay (AID 2283979)
# Procedure, shortened: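 RXRa-bla HEK293T cells (2,500/well, phenol red-free DMEM, 2% charcoal-stripped FBS) were attached 5 h, then exposed to compounds at 11 concentrations in triplicate for 16 h at 37C. Viability measured by CellTiter-Glo ATP luminescence, bidirectional fitting versus DMSO.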
# [13] = CCTE_Harrill_HTTr_Viability_PRF_DMEM_24hr: (Pilot) CCTE's 24-hour Cell Viability Assessment for the High-Throughput Transcriptomics (HTTr) Platform, in MCF-7 cells cultured in phenol red-free DMEM + 10% charcoal-stripped fetal bovine serum, Harrill Lab (AID 2283980; active = hit-call score of the fitted dose curve at least 0.9, where 1 is the maximum; inactive = score below 0.9)
# Procedure, shortened: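 MCF-7 cells in phenol red-free DMEM with 10% charcoal-stripped FBS, eight-point dilution series, 24 h exposure. Membrane integrity by propidium iodide exclusion with high content imaging; bidirectional fit vs DMSO.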
# [14] = CCTE_Harrill_HTTr_Apoptosis_DMEM_6hr: (Pilot) CCTE's 6-hour Apoptosis Assessment for the High-Throughput Transcriptomics (HTTr) Platform, in MCF-7 cells cultured in DMEM + 10% fetal bovine serum, Harrill Lab (AID 2283981; active = hit-call score of the fitted dose curve at least 0.9, where 1 is the maximum; inactive = score below 0.9)
# Procedure, shortened: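 Caspase-3/7 activation read by high content imaging with CellEvent Caspase 3/7 Green in MCF-7 cells (DMEM + 10% FBS), 6 h after dosing; eight-point dilution series. Bidirectional fitting relative to DMSO baseline.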
# [15] = CCTE_Harrill_HTTr_Apoptosis_DMEM_12hr: (Pilot) CCTE's 12-hour Apoptosis Assessment for the High-Throughput Transcriptomics (HTTr) Platform, in MCF-7 cells cultured in DMEM + 10% fetal bovine serum, Harrill Lab (AID 2283982; active = hit-call score of the fitted dose curve at least 0.9, where 1 is the maximum; inactive = score below 0.9)
# Procedure, shortened: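 MCF-7 cells in DMEM + 10% FBS, exposed 12 h to an eight-point dilution series; caspase-3/7 activation imaged with CellEvent Green. Bidirectional fit versus DMSO.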
# [16] = CCTE_Harrill_HTTr_Apoptosis_DMEM_24hr: (Pilot) CCTE's 24-hour Apoptosis Assessment for the High-Throughput Transcriptomics (HTTr) Platform, in MCF-7 cells cultured in DMEM + 10% fetal bovine serum, Harrill Lab (AID 2283983; active = hit-call score of the fitted dose curve at least 0.9, where 1 is the maximum; inactive = score below 0.9)
# Procedure, shortened: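 MCF-7 cells in DMEM + 10% FBS, eight-point dilution series, 24 h exposure. Caspase-3/7 activation imaged by high-content imaging with CellEvent Caspase 3/7 Green. Bidirectional curve fitting against DMSO baseline.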
# [17] = CCTE_Harrill_HTTr_Apoptosis_PRF_DMEM_6hr: (Pilot) CCTE's 6-hour Apoptosis Assessment for the High-Throughput Transcriptomics (HTTr) Platform, in MCF-7 cells cultured phenol red-free DMEM + 10% charcoal-stripped fetal bovine serum, Harrill Lab (AID 2283984; active = hit-call score of the fitted dose curve at least 0.9, where 1 is the maximum; inactive = score below 0.9)
# Procedure, shortened: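 MCF-7 cells in phenol red-free DMEM + 10% charcoal-stripped FBS, eight-point dilution series, 6 h exposure. Caspase-3/7 activation imaged by high-content imaging with CellEvent Caspase 3/7 Green; bidirectional fit versus DMSO baseline.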
# [18] = CCTE_Harrill_HTTr_Apoptosis_PRF_DMEM_12hr: (Pilot) CCTE's 12-hour Apoptosis Assessment for the High-Throughput Transcriptomics (HTTr) Platform, in MCF-7 cells cultured in phenol red-free DMEM + 10% charcoal-stripped fetal bovine serum, Harrill Lab (AID 2283985; active = hit-call score of the fitted dose curve at least 0.9, where 1 is the maximum; inactive = score below 0.9)
# Procedure, shortened: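 MCF-7 cells in phenol red-free DMEM with 10% charcoal-stripped FBS, eight-point dilution series, 12 h exposure. Caspase-3/7 activation imaged by high content imaging with CellEvent Green reagent; bidirectional fit vs DMSO.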
# [19] = CCTE_Harrill_HTTr_Apoptosis_PRF_DMEM_24hr: (Pilot) CCTE's 24-hour Apoptosis Assessment for the High-Throughput Transcriptomics (HTTr) Platform, in MCF-7 cells cultured in phenol red-free DMEM + 10% charcoal-stripped fetal bovine serum, Harrill Lab (AID 2283986; active = hit-call score of the fitted dose curve at least 0.9, where 1 is the maximum; inactive = score below 0.9)
# Procedure, shortened: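 MCF-7 cells in phenol red-free DMEM with 10% charcoal-stripped FBS, exposed 24 h across an eight-point dilution series. Caspase-3/7 activation imaged with CellEvent Green by high content imaging; bidirectional fitting against DMSO.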
smiles,measurement,setting,value
CCc1cccc(C)c1N(C(=O)CCl)C(C)COC (configuration not stated),AC50,[1],64.2 µM (active)
same,AC50,[2],23.7 µM (active)
CC(C)=CC1C(C(=O)OCN2C(=O)C3=C(CCCC3)C2=O)C1(C)C (configuration not stated),outcome,[3],inactive
same,outcome,[4],inactive
same,AC50,[2],42.5 µM (active)
CCOC(=O)COc1cc(-c2nn(C)c(OC(F)F)c2Cl)c(F)cc1Cl,outcome,[3],inactive
same,outcome,[5],inactive
FC(F)C(F)(F)OCC(Cn1cncn1)c1ccc(Cl)cc1Cl (configuration not stated),AC50,[2],12.8 µM (active)
CCCSP(=O)(OCC)SCCC,outcome,[3],inactive
same,outcome,[4],inactive
same,outcome,[5],inactive
same,AC50,[2],32.8 µM (active)
CCC(=O)Nc1ccc(Cl)c(Cl)c1,outcome,[4],inactive
same,outcome,[5],inactive
same,AC50,[2],41.1 µM (active)
CN(C)[C@@H]1C(=O)C(C(N)=O)=C(O)[C@@]2(O)C(=O)C3=C(O)c4c(O)cccc4[C@@](C)(O)[C@H]3[C@H](O)[C@@H]12,AC50,[1],29.8 µM (active) and 15.9 µM (active) and 27.1 µM (active)
same,outcome,[2],inactive
CC(C)N(C(=O)SCC(Cl)=C(Cl)Cl)C(C)C,outcome,[2],inactive
CCC(CC)Nc1c([N+](=O)[O-])cc(C)c(C)c1[N+](=O)[O-],AC50,[2],24.8 µM (active)
C[Si](Cn1cncn1)(c1ccc(F)cc1)c1ccc(F)cc1,AC50,[2],13.9 µM (active)
O=c1ccc(=O)[nH][nH]1,outcome,[3],inactive
same,outcome,[5],inactive
CCCCOC(=O)c1ccccc1C(=O)O,outcome,[3],inactive
same,outcome,[4],inactive
same,outcome,[5],inactive
CCCSP(=O)(OCC)Oc1ccc(Br)cc1Cl (configuration not stated),outcome,[2],inactive
N#CSCSC#N,outcome,[3],inactive
same,AC50,[4],12.7 µM (active)
same,AC50,[2],32.6 µM (active)
CC1(C(=O)Nc2ccc(O)c(Cl)c2Cl)CCCCC1,AC50,[2],29.8 µM (active)
COP(=O)(OC)OC(Br)C(Cl)(Cl)Br (configuration not stated),AC50,[3],79 µM (active)
same,outcome,[4],inactive
same,AC50,[5],77.9 µM (active)
same,outcome,[2],inactive
O=[N+]([O-])c1cc(C(F)(F)F)c(Cl)c([N+](=O)[O-])c1Nc1ncc(C(F)(F)F)cc1Cl,AC50,[1],19.4 µM (active)
same,AC50,[2],14.2 µM (active)
CCCCOC(=O)[C@@H](C)Oc1ccc(Oc2ccc(C#N)cc2F)cc1,outcome,[2],inactive
CCOP(=O)(NC(C)C)Oc1ccc(SC)c(C)c1 (configuration not stated),outcome,[3],inactive
same,outcome,[4],inactive
same,outcome,[5],inactive
same,outcome,[2],inactive
CCCOCC(=Nc1ccc(Cl)cc1C(F)(F)F)n1ccnc1,AC50,[1],16.2 µM (active)
same,outcome,[2],inactive
C#CCC1=C(C)C(OC(=O)C2C(C=C(C)C)C2(C)C)CC1=O (configuration not stated),AC50,[2],34.9 µM (active)
C=C(C)[C@H]1Cc2c(ccc3c2O[C@@H]2COc4cc(OC)c(OC)cc4[C@@H]2C3=O)O1,outcome,[6],inactive
same,outcome,[7],inactive
same,outcome,[8],inactive
same,AC50,[9],0.0311 µM (active)
same,outcome,[10],inactive
same,outcome,[11],inactive
same,outcome,[12],inactive
same,AC50,[13],0.0246 µM (active)
same,outcome,[14],inactive
same,outcome,[15],inactive
same,outcome,[16],inactive
same,outcome,[17],inactive
same,outcome,[18],inactive
same,outcome,[19],inactive
same,outcome,[3],inactive
same,outcome,[4],inactive
same,outcome,[5],inactive
same,AC50,[2],0.108 µM (active)
